Laboratory results reported in PubChem BioAssay AID1159580 (chemical genetic matrix, 2015).
Screen size: about 5,500 compounds; about 2,000 (36%) were called active. About 18% were inconclusive and are not listed. Cut-off read from the data, not from the text of the source: active = normalized growth mostly below about 0.91 (no sharp cut-off); inconclusive = no clear call, values can overlap the other calls; inactive = mostly above about 0.92. The list shows a part of the results.

Assay: chemical genetic growth profiling, strain panel (AID 1159580);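 note: tested at 20 µM; growth read once vehicle control cultures reached saturation at 30 °C; 1 = growth at the plate median or of vehicle wells; lower values mean less growth of the strain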
Conditions: S. cerevisiae deletion strains, growth OD

Measured: normalized growth

CO/N=C(/C(=O)N[C@@H]1C(=O)N2C(C(=O)O)=C(COC(C)=O)CS[C@H]12)c1csc(N)n1
inactive: locus YAL013W, strain DEP1, hits give low values 1.01 | locus YAL040C, strain CLN3, hits give low values 1.02 | locus YDR363W, strain ESC2, hits give low values 1.01 | locus YER002W, strain NOP16, hits give low values 0.983 | locus YGR229C, strain SMI1, hits give low values 1 | locus YMR263W, strain SAP30, hits give low values 0.965 | locus YNL153C, strain GIM3, hits give low values 1.07 | locus YNL175C, strain NOP13, hits give low values 1.01 | locus YNL197C, strain WHI3, hits give low values 1.01 | locus YNL224C, strain SQS1, hits give low values 0.99 | locus YNL322C, strain KRE1, hits give low values 0.985 | locus YOR083W, strain WHI5 (second series), hits give low values 0.978 | locus YPL241C, strain CIN2, hits give low values 1

CO/N=C(\C(=O)NC1C(=O)N2C(C(=O)OC(C)OC(C)=O)=C(COC(N)=O)CSC12)c1ccco1 (stereo not drawn)
inactive: locus YAL021C, strain ccr4, hits give low values 0.994 | locus YAL026C, strain drs2, hits give low values 0.996 | locus YAL030W, strain snc1, hits give low values 0.998 | locus YBL061C, strain skt5, hits give low values 0.992 | locus YBR009C, strain hhf1, hits give low values 0.994 | locus YBR023C, strain chs3, hits give low values 0.988 | locus YBR171W, strain sec66, hits give low values 0.983 | locus YBR231C, strain swc5, hits give low values 1 | locus YBR279W, strain paf1, hits give low values 0.991 | locus YCL011C, strain gbp2, hits give low values 0.997 | locus YCL016C, strain dcc1, hits give low values 0.985 | locus YCL061C, strain MRC1, hits give low values 0.99 | locus YCL069W, strain vba3, hits give low values 0.989 | locus YCR088W, strain abp1, hits give low values 0.994 | locus YDL005C, strain med2, hits give low values 0.985 | locus YDL040C, strain nat1, hits give low values 0.995 | locus YDR001C, strain nth1, hits give low values 1 | locus YDR069C, strain doa4, hits give low values 0.994 | locus YDR137W, strain rgp1, hits give low values 0.996 | locus YDR159W, strain sac3, hits give low values 0.996 | locus YDR195W, strain ref2 0.985 | locus YDR297W, strain sur2, hits give low values 1 | locus YDR334W, strain swr1, hits give low values 1 | locus YDR335W, strain msn5, hits give low values 0.996 | locus YDR392W, strain spt3, hits give low values 0.993 | locus YEL003W, strain gim4, hits give low values 0.998 | locus YEL037C, strain rad23, hits give low values 0.997 | locus YEL061C, strain CIN8 (second series), hits give low values 0.999 | locus YER015W, strain faa2, hits give low values 1 | locus YER016W, strain bim1, hits give low values 0.99 | locus YER111C, strain swi4, hits give low values 0.986 | locus YER155C, strain BEM2 (second series), hits give low values 0.991 | locus YFR010W, strain ubp6, hits give low values 0.998 | locus YGL167C, strain pmr1, hits give low values 0.989 | locus YGL173C, strain kem1, hits give low values 0.985 | locus YGL227W, strain vid30, hits give low values 0.981 | locus YGL240W, strain doc1, hits give low values 1.01 | locus YGL253W, strain hxk2, hits give low values 1 | locus YHR013C, strain ard1, hits give low values 0.998 | locus YHR027C, strain rpn1, hits give low values 0.994 | locus YHR030C, strain SLT2, hits give low values 1.03 | locus YHR079C, strain IRE1, hits give low values 1.05 | locus YHR142W, strain chs7, hits give low values 0.99 | locus YJL092W, strain hpr5, hits give low values 0.993 | locus YJL095W, strain BCK1 (second series), hits give low values 0.997 | locus YJL095W, strain BCK1, hits give low values 1.01 | locus YJL115W, strain asf1, hits give low values 0.996 | locus YJL129C, strain trk1, hits give low values 0.987 | locus YJL154C, strain vps35, hits give low values 1.01 | locus YJL164C, strain tpk1, hits give low values 0.996 | locus YJL166W, strain qcr8, hits give low values 0.996 | locus YJL187C, strain SWE1, hits give low values 1 | locus YJR066W, strain TOR1, hits give low values 0.989 | locus YKL160W, strain elf1, hits give low values 0.997 | locus YKR026C, strain gcn3, hits give low values 0.983 | locus YKR091W, strain srl3, hits give low values 0.998 | locus YLL001W, strain dnm1, hits give low values 0.981 | locus YLL026W, hits give low values 0.991 | locus YLL041C, strain sdh2, hits give low values 0.993 | locus YLR027C, strain aat2, hits give low values 0.992 | locus YLR113W, strain HOG1, hits give low values 1 | locus YLR221C, strain rsa3, hits give low values 0.995 | locus YLR258W, strain gsy2, hits give low values 0.995 | locus YLR262C, strain YPT6 (second series), hits give low values 0.985 | locus YLR320W, strain mms22, hits give low values 0.986 | locus YLR342W, strain FKS1, hits give low values 0.988 | locus YLR357W, strain rsc2, hits give low values 1.02 | locus YLR370C, strain arc18, hits give low values 0.987 | locus YLR384C, strain iki3, hits give low values 1 | locus YML120C, strain ndi1, hits give low values 0.996 | locus YMR058W, strain fet3, hits give low values 0.996 | locus YMR125W, strain sto1, hits give low values 0.985 | locus YMR129W, hits give low values 0.995 | locus YMR205C, strain PFK2, hits give low values 0.991 | locus YMR231W, strain pep5, hits give low values 0.989 | locus YNL071W, strain lat1, hits give low values 1 | locus YNL183C, strain NPR1, hits give low values 0.99 | locus YNL209W, strain ssb2, hits give low values 0.995 | locus YNL248C, strain rpa49, hits give low values 0.987 | locus YNL322C, strain KRE1 (second series), hits give low values 0.99 | locus YNR049C, strain mso1, hits give low values 0.992 | locus YOR001W, strain rrp6, hits give low values 0.999 | locus YOR070C, strain gyp1, hits give low values 0.929 | locus YOR080W, strain dia2, hits give low values 1 | locus YOR083W, strain WHI5, hits give low values 0.996 | locus YOR106W, strain vam3, hits give low values 0.988 | locus YOR231W, strain MKK1, hits give low values 1.04 | locus YOR265W, strain rbl2, hits give low values 0.991 | locus YOR270C, strain vph1, hits give low values 1 | locus YOR290C, strain snf2, hits give low values 1 | locus YPL051W, strain arl3, hits give low values 0.999 | locus YPL078C, strain atp4, hits give low values 0.995 | locus YPL106C, strain sse1, hits give low values 0.981 | locus YPL240C, strain hsp82, hits give low values 0.994 | locus YPL256C, strain CLN2, hits give low values 1.07
